Rows were chosen to be rich in hits. Some 11% of all compounds tested hit in one or more screens of this group.
HPGD block: HPGD (human) dehydrogenase inhibition; purified HPGD, NADH fluorescence kinetic, PGE2 substrate; P15428; Potency, µM, for the others: top-dose activity change, negative = inhibition, most hits filed as inhibitors; 150,000 compounds, 4.3% hits; note: potency is the fitted concentration of half-maximal effect
Target sequence (P15428 whole entry, looked up): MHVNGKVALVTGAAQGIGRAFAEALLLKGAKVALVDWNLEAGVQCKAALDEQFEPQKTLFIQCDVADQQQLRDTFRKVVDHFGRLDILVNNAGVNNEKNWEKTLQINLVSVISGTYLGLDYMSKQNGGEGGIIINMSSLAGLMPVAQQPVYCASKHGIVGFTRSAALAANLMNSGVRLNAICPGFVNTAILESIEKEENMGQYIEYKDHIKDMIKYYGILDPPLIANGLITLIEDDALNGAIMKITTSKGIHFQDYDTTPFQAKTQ
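20 nM HPGD preincubated 15 min at room temperature with compound in 50 mM Tris-HCl pH 8, 0.01% Tween 20. Started with 1 mM NAD+ and 30 uM prostaglandin E2; NADH fluorescence (360/450 nm) read 5 times over 30-s intervals, last minus first.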
IMPase cell inh: IMPase inhibition in cells; inhibition (IP1 accumulation), % at 46.1 µM; 120,000 tested, under 10 active; CHO-M1 cells, IP1 accumulation, HTRF TR-FRET ratio; P97697; AID 901; active = well fitted curve in the direction sought with a large enough effect in the signal ratio, not every such curve was filed as active; inconclusive = small, poorly fitted or top-dose-only effect, or a change in a side signal; inactive = no such curve, though single readings can be large or run the other way; the % refers to the signal ratio;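 note: cells stimulated with carbachol in lithium chloride buffer; plate controls were DMSO basal wells for no effect and reference inhibitor wells for full effect; higher means more IMPase inhibition seen as more IP1 and lower FRET ratio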
Target sequence (P97697 whole entry, looked up): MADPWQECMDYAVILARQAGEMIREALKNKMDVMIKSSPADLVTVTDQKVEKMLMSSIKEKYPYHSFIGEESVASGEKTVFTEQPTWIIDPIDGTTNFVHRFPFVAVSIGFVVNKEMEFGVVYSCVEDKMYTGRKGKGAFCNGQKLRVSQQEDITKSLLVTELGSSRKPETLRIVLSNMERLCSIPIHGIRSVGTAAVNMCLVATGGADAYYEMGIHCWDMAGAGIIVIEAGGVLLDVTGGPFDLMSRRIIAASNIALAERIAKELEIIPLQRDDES
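In this qHTS, compounds (final up to 46 uM) act on CHO-M1 cells that are then activated through the M1 receptor with carbachol, in pH 7.4 buffer containing 50 mM LiCl, for 30 min. IP1 accumulation is quantified by the IP-One immunoassay.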
IMPase Li inh: IMPase inhibition in cells with lithium potentiation | 210,000 compounds, 0.35% hits | CHO-M1 cells, IP1 TR-FRET (IP-One), carbachol + lithium | AID 1457 | Potency, µM (top dose mostly 59.4 µM), inactives show at the top dose activity, negative = IMPase inhibition, usual class: inhibitors; active = well fitted curve in the direction sought with a large enough effect; inconclusive = small, poorly fitted or top-dose-only effect, or another doubt; inactive = no such curve, though single readings can be large; an effect the other way counts as inactive or inconclusive;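 note: IP1 builds up when IMPase is blocked and the TR-FRET signal falls; potency is the fitted concentration of half-maximal effect; plate controls were basal vehicle for no effect and high inhibitor control for full effect; nearly all actives have a fitted effect of over 50% in size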
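Concentration–response in CHO-M1 cells, lithium-potentiated; 30 min at 37C. IP1 detected by competitive TR-FRET after 10 min lysis at RT. Hill-fitted AC50.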
PNC assembly inh: inhibitors of perinucleolar compartment assembly; PC3M PTB-GFP, PNC prevalence imaging, 16 h; stronger effect = lower value; activity change (PNC), negative = inhibition, % at 10 µM; 140,000 compounds, 3.1% hits; AID 2417;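 active = readout at or below -70, meaning at least 70% loss of cells showing the perinucleolar compartment, a nuclear body marking cancer cells; inconclusive = readout between -30 and a set limit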;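 note: plate controls were DMSO wells for no effect and camptothecin positive control wells for full effect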
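Read-out is percentage of cells bearing a perinucleolar compartment, from automated 20x imaging of fixed, Hoechst-stained PC3M PTB-GFP cells. Cells were seeded 4 h, then exposed 16 h to compound (23 nl of library stock) in duplicate plates.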
ALOX12 inhib: inhibitors of human 12-lipoxygenase (ALOX12); P18054; purified 12-hLO, xylenol orange hydroperoxide absorbance; Potency, µM (series often up to 57.1 µM), for the others: at the highest dose activity change, negative = inhibition, most hits filed as inhibitors; 150,000 compounds, 0.12% hits; active = well fitted curve in the direction sought with a large enough effect; inconclusive = small, poorly fitted or top-dose-only effect, or another doubt; inactive = no such curve, though single readings can be large; an effect the other way counts as inactive or inconclusive; note: potency is the fitted concentration of half-maximal effect; nearly all actives have a fitted effect of over 55% in size
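Lipoxygenase turnover measured by absorbance at 573 and 405 nm after Fe-XO development. Human 12hLO 150 nM, arachidonate 40 uM, pH 7.0 Hepes buffer with detergent; 15 min compound preincubation, 30 min reaction.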
ALDH1A1 inh: inhibitors of human aldehyde dehydrogenase 1A1 | AID 1030 | Potency, µM (series often up to 75.3 µM), inactives show at the highest dose activity, negative = inhibition, usual class: inhibitors | P00352 | 220,000 compounds, 7.3% hits | Purified ALDH1A1, NADH fluorescence, propionaldehyde substrate;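 note: potency is the fitted concentration of half-maximal effect; plate controls were no enzyme wells and a reference inhibitor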
Active calls of the source: *; ? = inconclusive; . = not tested or not shown; [ ] = remark or other dose. Unless noted, calls come from the whole dose curve; as a rule, active = well fitted inhibition curve with a large enough effect (not every such curve was filed as active); inconclusive = small, poorly fitted or top-dose-only effect, or another doubt; inactive = no such curve, though single readings can be large or run the other way. Unless noted, % is set by controls: 0 for no effect and ±100 for the full control effect.

SMILES	HPGD block	IMPase cell inh	IMPase Li inh	PNC assembly inh	ALOX12 inhib	ALDH1A1 inh
Cc1cc(Cn2cnc3c2C[C@@H](C(=O)O)N(C(=O)C(c2ccccc2)c2ccccc2)C3)ccc1N(C)C	-7%	10	7%	.	-5%	?
O=c1onc2n1-c1cc(Br)ccc1OC2	5%	-3	6%	.	2%	-5%
CC(=O)N1CCN(C2=Nc3cccc4cccc2c34)CC1	-13%	16	4%[38.3 µM]	-2	5%	2%
Oc1ccc(/C=N/Nc2cccc3cccnc23)c(O)c1	16µM*	-1	35%	-11	-17%	?
Cc1ccc(NC(=O)c2ccc(-c3nn(C)c(=O)c4ccccc34)cc2)cc1	18µM*	-1	35%[38.3 µM]	25	2%	-15%
N#C/C(=C/c1ccccc1)C(=O)NCc1ccccc1	.	.	4%	.	.	-3%
CCOC(=O)c1sc(N=NC2=C(O)CC(C)(C)CC2=O)c(C(=O)OCC)c1C	.	.	5%	.	.	?
COc1ccc(S(=O)(=O)Nc2cccc(C(C)=O)c2)cc1Br	.	.	1%	.	.	32µM*
Cc1cc(=O)oc2c(CN3CCN(C)CC3)c(O)c(Cl)cc12	?	?	13µM*	?	-2%	?
O=C(O)c1ccc(CSc2nc3ccc(N4C(=O)C5C6C=CC(C6)C5C4=O)cc3s2)cc1 (centres undefined)	16µM*	.	6%	27	-1%	28µM*
CCOc1ccc(NC(=O)CSc2nnc(Cc3cccn3C)n2-c2ccc(OC)cc2)cc1	-9%	-6	1%[38.3 µM]	-2	-1%	4µM*
Cc1noc(C)c1CSc1nc2[nH]ncc2c(=O)n1-c1ccccc1	-14%	11	8%	-100*	0%	1.3µM*
Cc1cc(NC(=O)CC23CC4CC(C2)CC(CC(=O)Nc2cc(C)on2)(C4)C3)no1	-7%	3	28%[38.3 µM]	-92*	-1%	?
COCCCNC(=O)CNC(=S)N(Cc1ccccc1F)C1CCCCC1	-4%	-5	26%[38.3 µM]	9	4%	14µM*
C=CCOC(=O)C(C(C)=O)C(NC(=O)OC)c1cccs1 (centres undefined)	.	.	.	.	.	8%[13.5 µM]
Clc1ccccc1-c1nnc2sc(-c3ccncc3)nn12	-17%	2	3%[38.3 µM]	-9	-2%	-5%
CCCc1c(OCCCOc2ccc(OCC(=O)O)cc2)ccc(CC=O)c1O	-4%	-7	4%	.	-6%	0%
COc1cc(Cl)cc(/C=C/c2ccc3ccccc3n2)c1OC(C)=O	?	.	3%	-101*	3%	?
Cc1nn(-c2ccccc2)c2ncc(C(=O)c3cc(Cl)ccc3O)cc12	16µM*	.	15%	-28	-1%	-4%
COc1cccc(Cn2c(=O)c(-c3ccccc3)nc3cnc(N4CCNCC4)nc32)c1	.	.	12%	.	.	?
CCCCOc1ccccc1NC(=O)CC1Sc2ccccc2NC1=O (centres undefined)	.	-3	.	.	.	.
C=CCOc1ccc(CN(C)CC(=O)N(CC(C)C)c2c(N)n(CC(C)C)c(=O)[nH]c2=O)cc1	-8%	2[1.84 µM]	6%[38.3 µM]	-101*	2%	-13%
COc1ccccc1CNc1ccnc(-c2cccc(NS(C)(=O)=O)c2)n1	.	.	7%	.	.	1%
CS/C(N)=N/N=C/c1ccc([N+](=O)[O-])cc1	-21%	4	-15%[38.3 µM]	70	3%	?
Cc1nc(-c2coc3c(O)c(O)ccc3c2=O)cs1	-22%	.	45%	.	.	-13%
SMILES	HPGD block	IMPase cell inh	IMPase Li inh	PNC assembly inh	ALOX12 inhib	ALDH1A1 inh
COc1ccc(NC2=NCC(Cc3ccc(Br)cc3)S2)cc1 (centres undefined)	-25%	.	-7%	-92*	?	-4%
CCSc1nnc(Cn2c(=O)sc3ccccc32)n1C	-11%	3	8%	16	-3%	2%
CC1=CC(=C2C(=O)c3ccccc3C2=O)C=C(C)N1Cc1ccco1	-16%	11	15%[38.3 µM]	37	-28%	7.9µM*
C=CCN1C(=O)CSc2ccc(C(=O)NCc3ccco3)cc21	-15%	6	5%[38.3 µM]	12	-4%	22µM*
COc1cccc(C(=O)NC2CCN(CC(=O)NCc3ccccc3OC)CC2)c1	-4%	1	-2%[38.3 µM]	1	1%	-14%
N#C/C(=C(/O)CCl)c1nnc2n1CCCCC2	.	.	-6%	.	.	?
CCN(CC)CC(=O)Nc1c(C)cc(C(C)(C)C)cc1C	25µM*	0	13%[38.3 µM]	?	4%	0%
Cc1ccccc1NC(=O)CSC(N)=O	?	1	-2%	13	-6%	0.79µM*
O=C(O)c1ccccc1NS(=O)(=O)c1ccc(NNC(=S)Nc2ccc(OC(F)F)cc2)c([N+](=O)[O-])c1	.	.	22%	.	.	3.5µM*
C/C(=N/S(=O)(=O)c1ccc(Cl)c(Cl)c1)OCC(C)(C)C	-6%	.	3%	.	3%[11.4 µM]	5%[13.5 µM]
CCCSc1nc2c(c(=O)[nH]c(=O)n2C)n1Cc1ccc(C)cc1	-7%	0	-4%[38.3 µM]	?	-6%	4%
Cc1ccc(N2NC(=O)/C(=C/c3ccc(-c4ccc(Cl)c(C(=O)O)c4)o3)C2=O)cc1C	.	.	1%	.	.	?
NC(=S)NNc1ccnc2cc(Cl)ccc12	.	.	27%	.	.	1.4µM*
CC(=O)Nc1nc(C)c(-c2csc(Nc3cccc([N+](=O)[O-])c3)n2)s1	-22%	7	29%[38.3 µM]	9	-7%	-4%
COc1cc2c(cc1OC)C(=O)OC2	-17%	.	0%	.	6%	8%
O=C(NCc1ccccc1Cl)c1ccc2c(=O)n(CCCN3CCCC3=O)c(=S)[nH]c2c1	-12%	6	-11%[38.3 µM]	29	1%	0.63µM*
COc1ccc(C(=O)c2sc3nc(C)cc(-c4cccs4)c3c2N)cc1	-21%	.	-19%	?	-8%	-12%
c1cc2c3c(cccc3c1)NC1(CCCCCC1)N2	?	6[1.84 µM]	32%[38.3 µM]	38	2%	3.2µM*
C/C(=N\NC(=O)Cc1csc(N2CCOCC2)n1)c1ccccc1	-10%	-4	20%[38.3 µM]	-7	2%	1%
O=C(COc1ccc(C(=S)N2CCOCC2)cc1Cl)Nc1ccccc1Cl	.	.	-2%	.	.	18µM*
CCCCOc1cccc(C(=O)N(Cc2ccc(N(C)C)cc2)C2CCS(=O)(=O)C2)c1 (centres undefined)	.	1	.	.	.	.
C=CC1=C[C@@H](O)C2OC2C12OCCCO2 (some centres undefined)	.	.	.	.	.	1%[13.5 µM]
Cc1nc(SCC(=O)Nc2ccccn2)n[nH]1	.	.	-2%	.	.	3%
CCc1cccc(C)c1NC(=S)NCc1cccn1C	-15%	.	19%	143	-24%	14µM*
O=C(NCc1ccco1)c1ccc2c(c1)C(=O)N(Cc1ccccc1)C2=O	-26%	-4[1.84 µM]	-5%[38.3 µM]	?	-2%	13µM*
O=C(NC(=S)N1CCCc2ccccc21)c1ccc(Cl)cc1	?	.	13%	-107*	-2%	-174%

Source: PubChem BioAssay
